Survival data for 102 molecules are collected here from PubChem BioAssay AID463173 (ICCB-Longwood Screening Facility, Harvard Medical School, 2010).

Molecules are shown by their SMILES. Out of some 52,000 compounds screened, about 4,300 (8.3%) were called active. The sample as a whole holds a higher share of actives than the screen did. Values without a mark were called inactive. No stated cut-off is given here; in the data, active means survival mostly below about 52% (no sharp cut-off); inactive means mostly above about 56%.

This test concerns DeltatarO mutant. Description: growth inhibition of S. aureus wild type versus tarO mutant, primary screen, teichoic acid synthesis inhibitors, RN4220, OD600 (AID 463173). To be noted: OD600, 18 h, active compounds read low, screened at 18.75 µg/mL (by protocol).
On to `O=C(c1noc2c1CCCCC2)N1CCN(c2cccc(Cl)c2)CC1`, for which the survival was 69%.
The value for `Cc1ccc(Cl)cc1NC(=O)Cn1c(=O)n(Cc2ccc(C(=O)NCc3ccc4c(c3)OCO4)cc2)c(=O)c2ccccc21` was 90%; that for `COC(=O)c1sccc1S(=O)(=O)N(CC(=O)Nc1c(C)cccc1C)c1ccc(C)c(C)c1` was 94%.
In the case of `CCc1nc(-c2cc(S(=O)(=O)N3CCN(c4ccc(F)cc4)CC3)ccc2OC)no1`, the survival is 49%.
The value for `COc1cc(OC)cc(-c2nc(-c3ccc4c(c3)[nH]c(=O)n4C)no2)c1` was 94%.
Take `O=C(Nc1ccc(F)cc1)c1ncn(-c2ccccc2)n1`: the survival is 86%.
For the molecule `Nc1c(C(=O)Nc2ccc(C(=O)O)cc2)sc2nc3c(cc12)CCCC3`, the survival was 42% (active).
The result for `CCN(CCN(C)C)C(=O)Cn1ncc2c([nH]c3ccc(C)cc32)c1=O` reads 88%; that for `O=C(Nc1cccc2cccnc12)c1cccc2c(Br)cccc12`, 70%; that for `CCn1c(=O)cc(SCC(=O)Nc2cc(Cl)ccc2OC)c2ccccc21`, 67%.
The result for `O=C(CSc1nc2nccnc2c(=O)n1CCc1c[nH]c2ccccc12)Nc1ccccc1` reads 73%; that for `COc1cc(-c2cc3n(C)c(C)c(CCC(=O)NCc4ccccc4)c(=O)n3n2)cc(OC)c1OC`, 92%; that for `O=C(CC1Sc2ccc(C(F)(F)F)cc2NC1=O)Nc1ccc(Cl)c(C(F)(F)F)c1` (configuration not stated), 22% (active).
The result for `CCN1CCN(c2cc(C)c3cc(NC(=O)c4cccc(Cl)c4)ccc3n2)CC1` reads 23% (active); that for `OC(COc1ccc(Cl)cc1Cl)CN1CCCCC1` (configuration not stated), 70%; that for `CN(C(=O)CSc1nc2ccc(NC(=O)c3cccc(F)c3)cc2s1)c1ccccc1`, 69%.
As for `CCOC(=O)c1ccc(-n2c(C)nc3c(cnn3-c3ccc(Cl)cc3)c2=O)cc1`, the survival was 67%.
With `COc1ccc(CCNC(=O)c2ccc3c(c2)CCN3S(=O)(=O)c2ccc(C)cc2)cc1OC`, the survival was 50%.
The value for `CCOC(=O)COc1ccccc1C1C(C(=O)OC)=C(C)NC2=C1C(=O)c1ccccc12` (configuration not stated) was 39% (active); that for `COc1ccc(OC)c(CNC(=O)C2CCN(S(=O)(=O)c3cn(C)cn3)CC2)c1` was 83%.
Take `CC(=O)NCCNC(=O)c1ccc2c(=O)n(CCc3ccccc3)c(=O)[nH]c2c1`: the survival is 83%.
The value for `Cc1ccc(-c2noc(-c3ccc(NCc4ccco4)c([N+](=O)[O-])c3)n2)cc1` was 98%.
The value for `CCNC(=O)c1sc2ccccc2c1Cl` was 105%; that for `COc1ccccc1CNc1ncnc2c1c(-c1ccccc1)cn2-c1cccc(C)c1` was 80%; that for `COC(=O)c1ccccc1NC(=O)c1cc2c(-c3ccc(OC)c(OC)c3)nn(C)c2s1` was 97%.
The value for `COc1ccc2cc(CNc3ccccc3)c(=O)n(CC(=O)Nc3ccc(C(C)=O)cc3)c2c1` was 68%; that for `CCOc1ccccc1N(C)C(=O)c1sc2nc3n(c(=O)c2c1C)CCCC3` was 64%.
For the molecule `COc1ccc(C(=O)Nc2cccc(-c3cn4ccsc4n3)c2)c(OC)c1`, the survival is 70%.
The result for `Cc1ccc(CN2CCSc3ccc(C(=O)N4CCN(c5cccc(C)c5C)CC4)cc32)cc1` reads 27% (active).
In the case of `COc1ccc2c(c1)cc1c(=O)n(CC(=O)NC3CCCCC3)nc(C)n12`, the survival was 70%.
Turning to `CCOc1ccc(-c2cc(NC(=O)c3ccccc3)c(C(=O)OC)s2)cc1`, the survival was 94%.
`COc1ccc(-n2c(-c3ccccc3F)nc3c(cnn3-c3ccc(C)cc3)c2=O)cc1`: the survival was 80%.
The result for `Clc1cccc(-c2noc3ncnc(NC4CCCCC4)c23)c1` reads 68%; that for `Cc1ccc(C)c(NC(=O)Cn2cnc3c(oc4ccccc43)c2=O)c1`, 82%.
With `COc1ccc(CNC(=O)CCC2N=C3c4ccccc4N=C(SCc4ccccc4F)N3C2=O)cc1` (configuration not stated), the survival is 37% (active).
As to `CCOc1ccc(C(=O)c2cn(CC(=O)Nc3ccc(F)c(F)c3)c3cc4c(cc3c2=O)OCCO4)cc1`, the survival was 130%.
The value for `O=C(NCc1ccccc1)c1cc2sccc2n1Cc1ccc(F)cc1` was 88%; that for `Cc1ccc(NC(=O)C2CCN(S(=O)(=O)c3c(C)noc3C)CC2)cc1` was 105%; that for `Cc1cc(C)cc(NC(=O)C(=O)NCC(c2cccnc2)N2CCN(c3ccccc3)CC2)c1` (configuration not stated) was 56%.
With `COc1ccccc1NC(=O)C1=C(C)NC(=S)NC1C` (configuration not stated), the survival was 86%.
As for `CCOC(=O)c1c(C)oc2ccc(N(C(=O)c3ccncc3)S(=O)(=O)c3ccc(CC)cc3)cc12`, the survival was 60%.
Consider `Cc1nn2c(-c3ccccc3)cc(-c3ccccc3)nc2c1-c1ccc(Cl)cc1`, for which the survival is 78%.
The value for `COc1ccc(OC)c(NC(=O)CCn2cccn2)c1` was 47% (active); that for `N#C/C(=C/c1ccc(-c2cccc(C(F)(F)F)c2)o1)C(=O)OC1CCCCC1` was 82%; that for `CCCN(CCC)CN1C(=O)S/C(=C/c2ccc(N(CC)CC)cc2)C1=O` was 68%.
The result for `CCCc1ccc(-c2ccc(C(=O)Oc3ccc(Br)cc3)cc2)nc1` reads 136%; that for `Cc1ccc(CNC(=O)c2cc(=O)c3cc(C)ccc3o2)cc1`, 42% (active); that for `CCOc1ccc(-c2cccc(NS(=O)(=O)c3ccccc3C(F)(F)F)c2)nn1`, 91%.
The result for `CCCOc1cccc(C2c3c(oc4cc(C)c(C)cc4c3=O)C(=O)N2CCCN2CCOCC2)c1` (configuration not stated) reads 64%; that for `O=C(c1ccc(CS(=O)c2ccccc2Cl)o1)N1CCN(c2cccc(C(F)(F)F)c2)CC1` (configuration not stated), 60%; that for `Cc1cc(C)cc(NC(=O)Cn2c(=O)n(Cc3ccco3)c(=O)c3oc4ccccc4c32)c1`, 106%.
For the molecule `CCOC(=O)c1ccc(NC(=O)CC2C(=O)OCCN2CC)cc1` (configuration not stated), the survival is 61%.
Take `CC(=O)Nc1ccc(-n2c(CCC(=O)O)ccc2-c2ccc(C)cc2)cc1`: the survival was 56%.
As for `COc1ccc(/C=C/C(=O)Nc2sc3c(c2C(N)=O)CCCC3)cc1`, the survival was 58%.
The result for `Cc1ccc(NC(=O)C(Cc2ccccc2)n2cccc2)cc1C` (configuration not stated) reads 28% (active).
For `Nc1c(C(=O)Nc2ccccc2)sc2nc3c(cc12)CN(Cc1ccccc1)CC3`, the survival is 63%.
The result for `COc1ccc(Cn2ccc3nc(C)c(C(=O)N4CCN(c5cccc(OC)c5)CC4)cc3c2=O)cc1` reads 81%; that for `CCc1ccc(CNC(=O)c2cc3c(=O)n(Cc4cccs4)ccc3nc2C)cc1`, 32% (active); that for `Cc1ccc(C)c(N2C(=O)N(Cc3cccc(C(F)(F)F)c3)c3ccccc3S2(=O)=O)c1`, 88%.
Consider `O=C(CC1N=C2c3ccccc3N=C(SCC(=O)Nc3ccccc3F)N2C1=O)NCc1ccc2c(c1)OCO2` (configuration not stated), for which the survival was 73%.
Regarding `Cc1ccnc(NCc2cccc3ccccc23)c1`, the survival was 93%.
The result for `COC(=O)c1cc(NC(=O)Cn2ncc3c([nH]c4ccccc43)c2=O)cc(C(=O)OC)c1` reads 66%; that for `Cc1ccc(NC(=O)C(=O)NCCc2csc3nc(-c4ccccc4C)nn23)cc1Cl`, 86%; that for `CCCNC(=O)Cn1nc(-c2ccc(C)cc2)c2cnc3ccc(CC)cc3c21`, 37% (active).
The value for `Cc1ccc(OCCCCn2nnc3sc4c(c3c2=O)CCCC4)cc1` was 48% (active); that for `CCOC(=O)C1CCN(C(=O)c2ccc3c(c2)sc2nc(-c4ccc(OCC)cc4)cn23)CC1` was 69%.
Take `Cc1ccc(Sc2c(C)nn(C(=O)c3ccc(Br)cc3)c2C)cc1`: the survival is 16% (active).
Consider `CCOc1ccc(C2CC(=O)Nc3nc(SCc4ccccc4C)[nH]c(=O)c32)cc1OC` (configuration not stated), for which the survival was 103%.
The value for `Cc1nc(Oc2ccccc2C)c2oc3ccccc3c2n1` was 101%; that for `Cc1ccc(CN(C(=O)COc2ccc(Br)cc2)c2ccccn2)o1` was 62%.
On to `CCOC(=O)c1c(NC(=O)c2ccc(S(=O)(=O)N(CCOC)CCOC)cc2)sc2c1CC(C)(C)NC2(C)C`, for which the survival is 78%.
As for `Cc1ccc(-c2nc3ccc(Cl)cn3c2Nc2ccc3c(c2)OCCO3)s1`, the survival was 107%.
The result for `Nc1ccc2nc(SCCOc3ccccc3)sc2c1` reads 88%; that for `Cc1cc(C)cc(N2CC(c3nc(-c4cccc(Cl)c4)no3)CC2=O)c1` (configuration not stated), 37% (active); that for `O=C(Cn1c(SCc2ccccc2F)nc2ccncc21)Nc1ccccc1C(F)(F)F`, 66%.
On to `Cn1c(=O)c2c(-c3ccccc3Br)n(Cc3ccccc3)cc2n(C)c1=O`, for which the survival was 88%.
The result for `CCCCc1nn2c(=O)cc(COC(=O)c3ccccc3NC(=O)c3ccccc3OC)nc2s1` reads 84%; that for `COc1cc(C(=O)NCCOc2ccc(C)c(C)c2)cc(OC)c1OC`, 98%.
The result for `CC(CNC(=O)C1CCN(Cc2cc3ccccc3n2Cc2ccccc2)CC1)c1ccccc1` (configuration not stated) reads 47% (active).
The value for `CCc1cc(=O)[nH]c(SCc2nc(-c3ccc(C(F)(F)F)cc3)no2)n1` was 32% (active); that for `COc1ccc(F)cc1NC(=O)C1CCN(c2nc(-c3ccc(OC)c(OC)c3)no2)CC1` was 48%.
As for `CNC(=O)c1ccc2nc(Cc3ccccc3)oc2c1`, the survival is 37% (active).
The result for `COc1ccc(C2C=C(c3ccccc3)Nc3nc(NC(=O)c4ccc(C)cc4)nn32)cc1` (configuration not stated) reads 44% (active).
The value for `CCOc1ccccc1NC(=O)c1ccc2c(c1)CCCN2S(C)(=O)=O` was 81%.
The result for `Cc1ccc(SCC(=O)Nc2ccc3oc(-c4ccccc4C)nc3c2)cc1` reads 50%.
On to `COc1ccccc1-n1nc(-c2ccccc2)c2cnc3cc(C(F)(F)F)ccc3c21`, for which the survival is 81%.
The value for `CCc1ccc(C2Sc3ccccc3NC3=C2C(=O)c2ccccc23)cc1` (configuration not stated) was 104%; that for `Cc1ccc(C(C(=O)NC2CCCCC2)N(C(=O)C2COc3ccccc3O2)c2ccc3c(c2)OCO3)o1` (configuration not stated) was 77%; that for `c1ccc(N2CCN(Cc3cccn3-c3nnc(N4CCN(C5CCCCC5)CC4)s3)CC2)cc1` was 76%.
For the molecule `COc1ccc(-n2nc3c(N4CCC(C(=O)NCc5ccccc5C)CC4)nnc(C)c3c2C)cc1`, the survival was 90%.
Take `O=C(CCCn1c(=O)c2cccn2c2ccccc21)Nc1cccc(Cl)c1`: the survival was 41% (active).
Regarding `CCCn1c(SCC(O)c2ccccc2)nc2ccccc21` (configuration not stated), the survival was 86%.
`CCS(=O)(=O)N1CCc2cc(C(=O)Nc3cc(C)cc(C)c3)ccc21`: the survival was 80%.
For `CN(C)/C=C(\C#N)c1nc2ccccc2[nH]1`, the survival was 73%.
The result for `Cc1cccn2c(=O)c(C(=O)NCc3ccc(F)cc3)c(O)nc12` reads 119%; that for `CCCCN1C(=O)c2[nH]nc(-c3ccccc3O)c2C1c1cc(Br)c(O)c(OC)c1` (configuration not stated), 2% (active).
In the case of `CN1CCN(C(=O)c2ccc3c(c2)N(Cc2c(F)cccc2Cl)C(=O)c2ccccc2S3)CC1`, the survival is 85%.
The result for `CCC(C)OC(=O)/C(C#N)=C\c1ccc(-c2cccc(C(F)(F)F)c2)o1` (configuration not stated) reads 64%; that for `Cc1ccc2c(c1)C(c1ccc(F)cc1)N(C(=O)COc1ccc(Cl)cc1Cl)CC(=O)N2` (configuration not stated), 45% (active); that for `O=C(NC1CCCCC1)N1CCN(Cc2ccccc2)CC1`, 69%.
The value for `CCOC(=O)c1oc2c(c1C)-c1nn(Cc3ccccc3Cl)cc1CC2` was 38% (active).
The value for `O=C(Nc1ccc(Cl)cc1Cl)c1cc(S(=O)(=O)NCc2ccc3c(c2)OCO3)ccc1F` was 94%.
